Test results from PubChem BioAssay AID2717 (Broad Institute, 2010).
In all, about 300,000 compounds went through this assay and about 3,200 (1.1%) were called active. This is one part of a sample in which actives are shown more often than they occur. Rule as the data show it: active = inhibition above about 75%; inconclusive = no clear call, values can overlap the other calls; inactive = below that; tested in HMLE shEcad cells.

experiment: cancer stem cell viability inhibitors, primary screen, luminescence (AID 2717); conditions: cancer stem cell-like cells viability, at 7.5 µM, stronger effect = higher value

| SMILES | inhibition |
| --- | --- |
| CC(=O)NC(=O)NC(C)Cc1ccccc1 (stereo not given) | -9.41% (inactive) |
| COC(=O)C1=C(c2cccc(OCc3ccccc3)c2)C[C@@H]2CC[C@H]1N2C(=O)NCc1ccc(Br)cc1 | 30% (inactive) |
| O=C(O)COc1ccccc1/C=C1\C(=O)NC(=O)N(CCC2=CCCCC2)C1=O | -7.06% (inactive) |
| Nc1ccc([N+](=O)[O-])cc1 | 22.2% (inactive) |
| O=C1NC(=O)N(Cc2ccco2)C(=O)/C1=C\c1ccc(-c2ccc(F)cc2)o1 | -3.26% (inactive) |
| C[C@]12CCC3C(CC[C@H]4C[C@@H](O)CC[C@]34C)C1CC[C@@H]2O (stereo not given in full) | -19.5% (inactive) |
| COC(=O)C1=C(c2c(C)noc2C)C[C@@H]2CC[C@H]1N2C(=O)NCc1ccc2c(c1)OCO2 | 2.81% (inactive) |
| CC(Cc1ccccc1)NC=O (stereo not given) | -4.89% (inactive) |
| O=C1NC(=O)N(CCc2ccc(F)cc2)C(=O)/C1=C/C=C/c1ccccc1 | 89.8% (active) |
| COC(=O)C1=C(c2ccc(F)cc2OCc2ccccc2)C[C@@H]2CC[C@H]1N2C(=O)NCc1ccc(Cl)cc1 | 15.5% (inactive) |
| COC(=O)C1=C(c2ccc(F)cc2OCc2ccccc2)C[C@@H]2CC[C@H]1N2C(=O)NCc1ccc2[nH]ccc2c1 | 9.97% (inactive) |
| C[C@]12CCC3C(CC[C@H]4C[C@@H](O)CC[C@]34C)C1C[C@@H](O)[C@H]2O (stereo not given in full) | -9.01% (inactive) |
| COc1ccc(-c2nn(CCC#N)cc2C(=O)O)cc1 | 1.09% (inactive) |
| CCCCCCCCCCCCn1ccc(=N)cc1 | 102% (active) |
| COC(=O)C1=C(c2ccc(Cl)c(C(F)(F)F)c2)C[C@@H]2CC[C@H]1N2C(=O)NC1CC1 | -14.7% (inactive) |
| COC(=O)C1=C(c2ccc(-c3ccccc3)c(F)c2)C[C@@H]2CC[C@H]1N2C(=O)NCc1ccc(F)cc1 | 36.3% (inactive) |
| Cc1ccc(P(=S)(c2ccc(C)o2)N2CCOCC2)o1 | 76.5% (active) |
| O=C(O)C1CSC(c2cccnc2)N1 (stereo not given) | -4.58% (inactive) |
| CCC(=O)c1ccc(OCC(=O)N2CCN(CC(=O)Nc3ccc(C)cc3)CC2)cc1 | -4.41% (inactive) |
| C[C@]12CC[C@H](O)CC1=C([N+](=O)[O-])CC1C2CC[C@@]2(C)C1CC[C@@H]2O (stereo not given in full) | 19.8% (inactive) |
| N=c1ccccn1Cc1ccccc1 | 1.97% (inactive) |
| O=C1C2(Cl)C3(Cl)C4(Cl)C(Cl)(Cl)C5(Cl)C3(Cl)C1(Cl)C5(Cl)C24Cl (stereo not given) | 101% (active) |
| CC(Cc1cccs1)NCc1ccc(Cl)cc1 (stereo not given) | -5.86% (inactive) |
| CCC1(C)CC(CCNCc2ccc(N(C)C)cc2)(c2ccc(F)cc2)CCO1 (stereo not given) | 15% (inactive) |
| N#Cc1ccc(Cn2cc(C(=O)c3ccco3)c3ccccc32)cc1 | 6.82% (inactive) |
| CC(Cc1ccccc1)NCCC(c1ccccc1)c1ccccc1 (stereo not given) | 86.3% (active) |
| C[C@]12CC[C@H](O)C[C@H]1CC[C@@H]1C2CC[C@]2(C)[C@@H](C3=CC(=O)OC3)[C@@H](O)C[C@]12O (stereo not given in full) | 85% (active) |
| COC(=O)C1=C(c2ccccc2OCc2ccccc2)C[C@@H]2CC[C@H]1N2C(=O)NCc1ccc(OC)cc1 | 6.19% (inactive) |
| Cc1ccc(-n2c(C)cc(/C=C3\C(=O)NC(=O)N(C)C3=O)c2C)cc1C | -18.6% (inactive) |
| COc1ccc(Br)cc1CNCCc1cccc(Cl)c1 | 35.5% (inactive) |
